Screens: PubChem, National Center for Advancing Translational Sciences (NCATS)
rTrxR1 inhibitor – qHTS Assay for Inhibitors of Mammalian Selenoprotein Thioredoxin Reductase 1 (TrxR1): qHTS | Thioredoxin reductase 1, cytoplasmic (Rattus norvegicus), O89049 | recombinant rTrxR1, NADPH fluorescence consumption, selenite substrate | Potency, µM (highest dose often 114 µM), without a hit: top-dose activity change, negative = inhibition, hits mostly inhibitors | 390,000 tested, 1% active; also: nearly all actives have a fitted effect of over 65% in size
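Rat TrxR1 (90 nM in the dispensed reagent) was pre-reduced with 400 uM NADPH for 5 min at room temperature, then incubated with compound for 15 min. After 400 uM selenite was added, NADPH fluorescence (Ex 340/Em 450 nm) was followed for 8 min.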
TrxR1 substrate – qHTS Assay for Substrates of Mammalian Selenoprotein Thioredoxin Reductase 1 (TrxR1): qHTS | Thioredoxin reductase 1, cytoplasmic (Rattus norvegicus), O89049 | purified TrxR1 substrate turnover, NADPH consumption readout | Potency, µM (titrated, usually from 114 µM), for the others: top-dose activity change, negative = substrate turnover | 390,000 tested, 0.01% active | AID 588456, 2011; also: nearly all actives have a fitted effect of over 50% in size
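Rat TrxR1, dispensed at 90 nM, was prereduced with 400 uM NADPH (final) for 5 min at ~22 deg C, then incubated with compound 15 min before 400 uM selenite. A first-read NADPH fluorescence drop versus no-compound background flagged substrates.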
GLS inh – qHTS for Inhibitors of Glutaminase (GLS); GLS enzymatic activity, qHTS titration; Potency, µM (titrated, usually from 45.5 µM), for the others: top-dose activity change, negative = inhibition, actives largely listed as inhibitors; 410,000 tested, 0.21% active; AID 624170, 2012
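hKGA; 45 mM KH2PO4 pH 8.2 + 0.02% Tween-20; cpd via pin tool; 1 mM Gln soln; GluOx/HRP/Amplex Red; RT 30 min; fluor. t0 & final.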
GCN5L2 inh – qHTS Assay for Inhibitors of GCN5L2. Potency, µM (doses to about 58.9 µM), inactives show at the top dose activity change, negative = inhibition, actives largely listed as inhibitors. GCN5L2 HAT assay, ThioGlo1 CoA-SH fluorescence. 390,000 tested, 0.21% active. Histone acetyltransferase KAT2A (Homo sapiens), Q92830
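ThioGlo1-coupled HAT assay: 20nM GCN5L2, 70uM acetyl-CoA, 75uM H3(1-25) peptide, pH 7.5. Fluorescence read at 340/540nm at start and after 20 min at room temperature.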
VDR inhibitor – Inhibitors of the vitamin D receptor (VDR): qHTS; VDR-SRC2-3 peptide fluorescence polarization, 2 h; Vitamin D3 receptor (Homo sapiens), P11473; 400,000 tested, 0.93% active; Potency, µM, without a hit: max response, negative = inhibition, most hits filed as inhibitors
Target sequence (P11473 whole entry, looked up): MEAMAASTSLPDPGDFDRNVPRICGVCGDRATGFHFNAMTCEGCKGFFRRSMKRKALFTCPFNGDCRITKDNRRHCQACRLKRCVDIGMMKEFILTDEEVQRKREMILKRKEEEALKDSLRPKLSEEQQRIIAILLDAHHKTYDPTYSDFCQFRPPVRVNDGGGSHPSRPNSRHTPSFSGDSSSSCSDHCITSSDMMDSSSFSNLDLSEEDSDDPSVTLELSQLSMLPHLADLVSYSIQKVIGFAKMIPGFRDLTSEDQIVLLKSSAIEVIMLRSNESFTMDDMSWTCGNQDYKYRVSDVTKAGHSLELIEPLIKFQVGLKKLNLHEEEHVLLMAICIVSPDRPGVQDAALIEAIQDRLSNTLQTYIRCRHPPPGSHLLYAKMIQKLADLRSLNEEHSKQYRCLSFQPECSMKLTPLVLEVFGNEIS
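Reagent solutions, kept cold and dark, are dispensed first; compounds are then pinned in at 23 nl, plates briefly spun, and incubated 2 h at ambient temperature. Inhibition of VDR–SRC2-3 peptide binding is read by fluorescence polarization.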
Sfp inh – qHTS Assay for Inhibitors of Bacillus subtilis Sfp phosphopantetheinyl transferase (PPTase); 4'-phosphopantetheinyl transferase ffp (Bacillus subtilis), Q9F4F7; Biochemical Sfp PPTase activity, qHTS; Potency, µM, inactives show largest response in the series, negative = inhibition, hits mostly inhibitors; 310,000 tested, 3.5% active; AID 1490, 2009;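 also: the enzyme is Sfp with the accession as filed and its product quenches rhodamine fluorescence; 0% = enzyme reaction without inhibitor and -100% = no enzyme wells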
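Step 1, compound plus 15 nM Sfp-PPTase, 15 min, room temperature. Step 2, add rhodamine-CoA (5 uM) and BHQ-2-YbbR (12.5 uM). Step 3, read 525/598 nm fluorescence at 0 and 30 min.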
An asterisk follows results filed as active; ? = inconclusive; nt = no result shown; [ ] = another dose, or the depositor's remark. In the library only some 3.8% were active in any assay of this set; here they are far more common. Calls follow the shape of the dose curve; as a rule, active = well fitted curve in the direction sought with a large enough effect; inconclusive = small, poorly fitted or top-dose-only effect, or another doubt; inactive = no such curve, though single readings can be large; an effect the other way counts as inactive or inconclusive. Unless noted, % is scaled to controls: 0 for no effect and ±100 for the full control effect; potency is read from the fitted curve at half-maximal effect.

SMILES	rTrxR1 inhibitor	TrxR1 substrate	GLS inh	GCN5L2 inh	VDR inhibitor	Sfp inh
CN(C(=O)c1cccc(C#N)c1)c1nnc(C2CCCO2)s1 (stereo not drawn)	-2%	-5%	1%	-3%	3%	14%
COc1ccc(C(=O)O)c(O)c1OC	nt	nt	nt	0%	2%	9%
Cc1ccc(S(=O)(=O)NCc2ccccn2)c(C)c1C	6%	-1%	-2%	1%	7%	2%
COC(=O)c1c(NC(=O)/C(C#N)=C/c2ccccc2)sc2c1C(C(=O)OC)CC2 (stereo not drawn)	-9%	6%	0%	-14%	-28%	nt
Cc1cc(=O)oc2c3c(cc(OCC(=O)N4CCC(C(=O)O)CC4)c12)OC(C)(C)CC3	11%	589%	6%	18µM*	3%	15%
Cc1ccc(-c2nc3ccccc3nc2NN)cc1	0%	4%	?	-8%	-12%	14µM*
Cc1c(NS(C)(=O)=O)cccc1-c1nc2ccccc2s1	-4%	-7%	3%	-13%	-4%	nt
C#CCOCCOCCOCCNc1nc(N2CCN(C(=O)[C@H](CCCCN)n3cc([C@@H](N)CC(C)C)nn3)CC2)nc(N2CCN(C(=O)[C@H](Cc3cc4ccccc4[nH]3)n3cc([C@@H](N)Cc4ccc(O)cc4)nn3)CC2)n1	45µM*	8%	18%	-1%	0%	-17%
COc1cc(CN2CCN(C(=O)c3cccc4ccccc34)CC2)cc(OC)c1O	50µM*	-1%	28%	-4%	-23%	-29%
CCN1C(=O)/C(=C2\SC(=S)N(CCCOC)C2=O)c2ccccc21	7%[57.1 µM]	10%[57.1 µM]	8%	-5%	-9%	13%
O=C(/C=C/c1ccc(Cl)cc1Cl)c1ccc[nH]1	6%	-6%	-7%	-2%	-7%	7%
Cn1c(=O)c2c(ncn2CC(=O)N/N=C/C=C/c2ccco2)n(C)c1=O	?	-4%[57.1 µM]	6%	-17%	8%	14µM*
CC1CC1C(=O)Nc1nc(-c2ccccn2)cs1 (stereo not drawn)	-6%[57.1 µM]	6%[57.1 µM]	-19%	2%	79µM*	25µM*
OCCN1CCN(C(c2cccs2)c2ccc3cccnc3c2O)CC1 (stereo not drawn)	nt	nt	nt	-16%	nt	16µM*
Cc1ccc(Nc2ncnc3sc4c(c23)CCC(C)C4)cc1C (stereo not drawn)	11%	6%	4%	2%	-7%	nt
CCCCc1ccc(N=N/C(C(=O)Nc2ccccc2OC)=C(/C)O)cc1	-14%	-12%	1%	-3%	-6%	2%
CC1=NOC(=O)/C1=C\c1ccc2c(c1)OCO2	?	4%	-2%	-16%	89µM*	-27%
O=C(O)CCC(=O)Nc1sc2c(c1C(=O)Nc1cccc3ccccc13)CCCCC2	-14%	-7%	-3%	-3%	?	50µM*
Cc1nc2n[nH]c(N)c2c2c1COC(C)(C)C2	-10%	-10%	31%	-3%	9%	10%
COCCCN1C(=O)C2C(C(=O)Nc3cc(C)cc(C)c3)C3C=CC2(O3)C1C(=O)NC1CCCCC1 (stereo not drawn)	-36%	0%	5%	-5%	-1%	40µM*
O=c1c(-c2ccccc2)c[nH]n1-c1cccc([N+](=O)[O-])c1	1%	-7%	0%	-4%	16%	11%
O=C(NCc1ccco1)c1ccc(Cn2c(SCc3ccccc3F)nc3cccnc32)cc1	-1%	10%	0%	-4%	8%	nt
NNc1ccc([N+](=O)[O-])c2[nH][nH]c(=O)c12	nt	nt	7.9µM*	nt	nt	nt
CCOC(=O)C1=C(C)NC(=S)NC1c1ccc(-c2ccc(Cl)cc2)o1 (stereo not drawn)	?	-3%	-5%	-6%	-21%	14µM*
Cc1ccc(C2C(C(=O)c3cc4ccccc4o3)=C(O)C(=O)N2c2cc(C)on2)cc1 (stereo not drawn)	-10%	-13%	-4%	-25%	79µM*	15%
SMILES	rTrxR1 inhibitor	TrxR1 substrate	GLS inh	GCN5L2 inh	VDR inhibitor	Sfp inh
O=C(O)c1cccc(Cl)n1	15%	9%	2%	2%	3%	-3%
COc1ccc(NC(=O)CSc2[nH]c(=O)cc(C)c2C#N)cc1OC	13%	8%	-1%	-11%	8%	-12%
COC(=O)C1=C(C)N(c2ccc(Cl)cc2)/C(=C/c2ccc(O)cc2)C1=O	7%[57.1 µM]	4%[57.1 µM]	6%	1%	-2%	4%
O=c1cc(-c2cccnc2)oc2c1ccc1ccccc12	23%	53%	-5%	-6%	7%	25%
c1cncc(C(c2nnnn2C2CCCC2)N2CCCC2)c1 (stereo not drawn)	-27%	11%	1%	-2%	0%	7%
CCOC(=O)c1ccc(NC(=S)Nc2ccc(Cl)cn2)cc1	17%	-4%	4%	13%	12%	6%
CC(C)(C)c1ccc(CSc2nnc(-c3ccccn3)n2Cc2ccco2)cc1	-25%	-9%	-15%	-9%	-26%	32µM*
COc1cc(CCC(=O)OCC(=O)Nc2ccccc2OC(F)F)cc(OC)c1OC	13%[57.1 µM]	-4%	2%	-1%	4%	13%
Cc1nc(NC(=O)CSc2nnc(N)s2)c(Cl)cc1Cl	33%[57.1 µM]	10%[57.1 µM]	1%	-3%	-16%	-17%
COC1=C(N)C(=O)c2nc(-c3nc(C(=O)O)c(C)c(-c4ccc(OC)c(OC)c4O)c3N)ccc2C1=O	-4%	-17%	2%	49%	14µM*	3.5µM*
O=C(c1ccc(F)cc1F)N1CCCC(c2nc(-c3ccc(F)cc3)no2)C1 (stereo not drawn)	29%	1%	15%	-4%	23%	3%
C1CSC2(N1)C1CC3CC(C1)CC2C3 (stereo not drawn)	39%[57.1 µM]	11%[57.1 µM]	6%	?	-9%	35µM*
COc1ccc(CNC(=O)Cn2ncn3c(cc4ccccc43)c2=O)cc1	13%	-5%[0.0914 µM]	0%	-12%	-4%	-18%
CC(Nc1nc(-c2ccc(F)cc2)cs1)c1nc2cc(Cl)c(Cl)cc2n1CCCO (stereo not drawn)	1%	2%	7%	nt	-12%	nt
CCOC(=O)CCCCC(=O)c1[nH]c(=O)[nH]c1CSc1nc(C)cc(=O)[nH]1	3.2µM*	11%	18%	0%	-4%	7%
CCc1nnc(NC(=O)C(=O)NCCOC(=O)c2ccccc2Cl)s1	15%	8%	28%	3.2µM*	-1%	0%
CCc1nnc(NS(=O)(=O)c2ccc(NC(=S)NC(=O)c3ccc(OC)cc3)cc2)s1	11µM*	-11%	28%	5%	-9%	-23%
CCc1nnc(NC(=O)CSc2nnc(CSc3nc(C)cc(C)n3)o2)s1	-3%[57.1 µM]	5%[57.1 µM]	-1%	-4%	1%	50µM*
